Experiment [1] can be described thus: qHTS assay to identify small molecule antagonists of the sonic hedgehog signaling (Shh) pathway (AID 1259369). Also: nearly all actives have a fitted effect of over 45% in size. Also: potency is read from the fitted curve at half-maximal effect. Summed up:
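Read-out is luminescence from a firefly luciferase gene controlled by the Gli1 response element, in 3T3Gli1-Luc cells pre-incubated 4hr then exposed to compounds and conditioned medium for 24hr.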
On the technique in general: qHTS replaces the single test concentration by a dilution series.

In experiment [2] the target is Estrogen receptor beta (Homo sapiens) (UniProt Q92731). Briefly: qHTS assay to identify small molecule agonists of the estrogen receptor beta (ER-beta) signaling pathway (AID 1259377; active = well fitted activation curve with a large enough effect in the signal ratio in the repeat runs, not every such curve was filed as active; the % refers to the signal ratio). The method, boiled down:
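Read-out: beta-lactamase FRET fluorescence. Cell line: ER-beta-UAS-bla HEK293T in 2% charcoal-stripped FBS. Exposure: 16 hr at 37C. Substrate step: 2 h at room temperature.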

Experiment [3] can be described thus: qHTS assay to identify small molecule antagonists of the estrogen receptor beta (ER-beta) signaling pathway - cell viability counter screen (AID 1259382; active = well fitted curve in the direction sought with a large enough effect in the repeat runs; an effect the other way counts as inactive or inconclusive; also: nearly all actives have a fitted effect of over 55% in size; also: potency is read from the fitted curve at half-maximal effect). The method, boiled down:
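CellTiter-Glo ATP luminescence measured after the LiveBLAzer read in the same wells; ER-beta-UAS-bla HEK293T cells, 16 hr compound treatment with 1nM 17-beta-estradiol agonist at 37C, 5% CO2.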

Experiment [4] can be described thus: qHTS assay to identify small molecule agonists or antagonists of the thyroid stimulating hormone receptor (TSHR) signaling pathway - wild type cell line counter screen (AID 1259384). The method, boiled down: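 Counter screen in untransfected Hek293: compounds (15-point titration, triplicate) plus phosphodiesterase inhibitor Ro20-1724 added after 18 h plating; 30 min RT. Intracellular cAMP via competitive d2/cryptate immunoassay, 1 h incubation.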

Experiment [5] addresses Thyrotropin receptor (Homo sapiens) (UniProt P16473). The experiment can be described thus: qHTS assay to identify small molecule antagonists of the thyroid stimulating hormone receptor (TSHR) signaling pathway (AID 1259385). Also: nearly all actives have a fitted effect of over 20% in size. Also: potency is read from the fitted curve at half-maximal effect. Summed up:
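Antagonist mode: compound-treated TSHR-expressing HEK293 cells were stimulated with 1.5 ng/mL TSH (final) in presence of Ro20-1724 for 30 min at RT. HTRF cAMP detection after 1 h; each compound tested at 15 concentrations, triplicate.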

Experiment [6] in a line: qHTS assay to identify small molecule antagonists of the TGF-beta/Smad signaling pathway - cell viability counter screen (AID 1346824; active = well fitted curve in the direction sought with a large enough effect in the repeat runs; an effect the other way counts as inactive or inconclusive; also: nearly all actives have a fitted effect of over 50% in size; also: potency is read from the fitted curve at half-maximal effect). Summed up: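 Cytotoxicity counter-screen run in the same wells as the beta-lactamase Smad reporter read: CellTiter-Glo luminescence after 30 min at room temperature. HEK 293T SBE-bla cells had 5 hr compound exposure at 37 C with TGF-beta1 (0.25 ng/mL stock).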

Experiment [7] in a line: qHTS assay to identify small molecule agonists of the TGF-beta/Smad signaling pathway - cell viability counter screen (AID 1346829; active = well fitted curve in the direction sought with a large enough effect in the repeat runs; an effect the other way counts as inactive or inconclusive; also: nearly all actives have a fitted effect of over 45% in size; also: potency is read from the fitted curve at half-maximal effect). The method, boiled down:
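Luminescence from CellTiter-Glo, read after a 30 min room-temperature incubation, gives cell viability of SBE-bla HEK 293T cells treated 5 hr with compounds at 37 C.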

The nature of experiment [8]: qHTS assay to identify small molecule agonists of the TGF-beta/Smad signaling pathway (AID 1346859; active = well fitted activation curve with a large enough effect in the signal ratio in the repeat runs, not every such curve was filed as active; the % refers to the signal ratio; also: series mostly up to about 77 µM). Summed up: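 Each well held 4,000 SBE-bla HEK 293T cells incubated overnight before compound addition; 5 hr later the cleavable FRET substrate went on for 2 hr at room temperature, and fluorescence was read at two emissions.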
For experiment [9], the target named is Thyrotropin-releasing hormone receptor (Homo sapiens) (UniProt P34981). The experiment can be described thus: qHTS assay to identify small molecule antagonists of the thyrotropin-releasing hormone receptor (TRHR) signaling pathway (AID 1346877; active = well fitted inhibition curve with a large enough effect in the repeat runs, not every such curve was filed as active; also: potency is read from the fitted curve at half-maximal effect). Summed up:
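Calcium signal in dye-loaded TRHR/HEK293 cells; compounds added 5 min before TRH (1 nM final); fluorescence monitored 3 min at 1 s steps.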

The target of experiment [10] is Estrogen receptor beta (Homo sapiens) (UniProt Q92731). The experiment can be described thus: qHTS assay to identify small molecule antagonists of the estrogen receptor beta (ER-beta) signaling pathway (AID 1259378; active = well fitted inhibition curve with a large enough effect in the signal ratio in the repeat runs, not every such curve was filed as active; the % refers to the signal ratio; also: potency is read from the fitted curve at half-maximal effect). Summed up:
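Antagonist mode: compounds added to beta-lactamase reporter HEK293T ER-beta-UAS cells stimulated with E2 (1nM final), 16 hr at 37C. LiveBLAzer B/G FRET substrate, 2 hours room temperature, fluorescence read-out.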

Experiment [11] is described as follows: qHTS assay to identify small molecule agonists of the androgen receptor (AR) signaling pathway in the presence of an antagonist - cell viability counter screen (AID 1259379; active = well fitted curve in the direction sought with a large enough effect in the repeat runs; an effect the other way counts as inactive or inconclusive; also: nearly all actives have a fitted effect of over 25% in size; also: potency is read from the fitted curve at half-maximal effect). Summed up: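 Each compound was tested at 15 concentrations on MDA-kb2 cells in the presence of 3.0uM nilutamide. Viability was measured by CellTiter-Fluor fluorescence after a 16 hr incubation at 37C in a CO2-free atmosphere.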

Experiment [12] is described as follows: qHTS assay to identify small molecule agonists of the estrogen receptor beta (ER-beta) signaling pathway - cell viability counter screen (AID 1259380; active = well fitted curve in the direction sought with a large enough effect in the repeat runs; an effect the other way counts as inactive or inconclusive; also: nearly all actives have a fitted effect of over 30% in size; also: potency is read from the fitted curve at half-maximal effect). Summed up:
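Compounds dissolved in DMSO were pin-transferred onto ER-beta-UAS-bla HEK293T cells that had settled 6 hr, and exposure ran 16 hr at 37C. Following the reporter read, CellTiter-Glo luminescence after 30 min at room temperature indicated cytotoxicity.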

For experiment [13], the target named is Estrogen receptor (Homo sapiens) (UniProt P03372). Briefly: qHTS assay to identify small molecule agonists of the estrogen receptor alpha (ER-alpha) signaling pathway in the presence of an antagonist (AID 1259383). Also: nearly all actives have a fitted effect of over 15% in size. Also: potency is read from the fitted curve at half-maximal effect. As to activation: top concentration of the series differs between compounds. Summed up: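 Luminescent ERE-luciferase reporter, VM7Luc4E2 cells (endogenous ER-alpha); 10.0nM ICI-182,780 final; 15-point compound titration; 22hr at 37C; ONE-Glo, 30min RT.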

Experiment [14] addresses Androgen receptor (Homo sapiens) (UniProt P10275). The experiment can be described thus: qHTS assay to identify small molecule agonists of the androgen receptor (AR) signaling pathway in the presence of an antagonist (AID 1259381). Also: nearly all actives have a fitted effect of over 15% in size. The method, boiled down:
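Plated MDA-kb2 cells (3,000/well) were pre-incubated 5hr, given nilutamide (3.0uM final) or buffer, then dosed with compounds in DMSO at 15 concentrations. Luciferase activity was quantified by luminescence after 16hr at 37C.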

The target of experiment [15] is Progesterone receptor (Homo sapiens) (UniProt P06401). The experiment can be described thus: qHTS assay to identify small molecule antagonists of the progesterone receptor (PR) signaling pathway (AID 1346795; active = well fitted inhibition curve with a large enough effect in the signal ratio in the repeat runs, not every such curve was filed as active; the % refers to the signal ratio; also: potency is read from the fitted curve at half-maximal effect). The method, boiled down: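 In HEK293T cells bearing the PR-UAS-bla reporter, compound effects on promegestone-driven (1 nM) beta-lactamase expression are assessed after 16 hr using a fluorescent FRET substrate incubated 2 hr at room temperature.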

The nature of experiment [16]: qHTS assay to identify small molecule antagonists of the progesterone receptor (PR) signaling pathway - cell viability counter screen (AID 1346798; active = well fitted curve in the direction sought with a large enough effect in the repeat runs; an effect the other way counts as inactive or inconclusive; also: series mostly up to about 92 µM; nearly all actives have a fitted effect of over 50% in size). The method, boiled down: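 Following a 4 hr attachment, PR-UAS-bla HEK293T cells in charcoal-stripped FBS medium were exposed to compounds with R5020 for 16 hr; CellTiter-Glo was added and luminescence read after 30 min at room temperature.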

The nature of experiment [17]: qHTS assay to identify small molecule agonists of the estrogen receptor alpha (ER-alpha) signaling pathway in the presence of an antagonist - cell viability counter screen (AID 1259386; active = well fitted curve in the direction sought with a large enough effect in the repeat runs; an effect the other way counts as inactive or inconclusive;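 also: cells exposed to compounds for 22 h at 37 °C before the viability read; nearly all actives have a fitted effect of over 30% in size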; also: potency is read from the fitted curve at half-maximal effect). The method, boiled down:
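Using estrogen-depleted VM7Luc4E2 cells, the 15-concentration compound series was applied together with 10.0nM ICI-182,780 and incubated 22hr at 37C/5% CO2. Cell viability was then scored by CellTiter-Fluor.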

Experiment [18] addresses Progesterone receptor (Homo sapiens) (UniProt P06401). Briefly: qHTS assay to identify small molecule agonists of the progesterone receptor (PR) signaling pathway (AID 1346784). Also: nearly all actives have a fitted effect of over 30% in size. The method, boiled down: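 Compounds were tested for PR agonism in HEK 293T cells bearing a beta-lactamase gene under UAS control. Treatment lasted 16 hr at 37C; signal came from fluorescence of a FRET substrate.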

In experiment [19] the target is Thyrotropin-releasing hormone receptor (Homo sapiens) (UniProt P34981). Briefly: qHTS assay to identify small molecule agonists of the thyrotropin-releasing hormone receptor (TRHR) signaling pathway (AID 1346891). Also: potency is read from the fitted curve at half-maximal effect. As to activation: series mostly up to about 58 µM. Summed up: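 Screening of agonists relied on calcium signalling in HEK293 cells expressing human TRHR: dye loading 2 h at 37 °C preceded compound addition and a 3-min fluorescence time course.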

Experiment [20] in a line: qHTS assay to identify small molecule agonists of the progesterone receptor (PR) signaling pathway - cell viability counter screen (AID 1346799). Also: nearly all actives have a fitted effect of over 45% in size. Summed up: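 Here, 3,000 PR-UAS-bla HEK293T cells per well were treated with compounds for 16 hr after a 6 hr preincubation at 37C and 5% CO2; cell viability is the CellTiter-Glo luminescence signal.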

Structures are written as SMILES. Records with an inconclusive call do not appear. The source made the active and inactive calls. Unless noted, calls follow the shape of the full dose curve.

Estrogen receptor (Homo sapiens), sequence (P03372 whole entry, looked up): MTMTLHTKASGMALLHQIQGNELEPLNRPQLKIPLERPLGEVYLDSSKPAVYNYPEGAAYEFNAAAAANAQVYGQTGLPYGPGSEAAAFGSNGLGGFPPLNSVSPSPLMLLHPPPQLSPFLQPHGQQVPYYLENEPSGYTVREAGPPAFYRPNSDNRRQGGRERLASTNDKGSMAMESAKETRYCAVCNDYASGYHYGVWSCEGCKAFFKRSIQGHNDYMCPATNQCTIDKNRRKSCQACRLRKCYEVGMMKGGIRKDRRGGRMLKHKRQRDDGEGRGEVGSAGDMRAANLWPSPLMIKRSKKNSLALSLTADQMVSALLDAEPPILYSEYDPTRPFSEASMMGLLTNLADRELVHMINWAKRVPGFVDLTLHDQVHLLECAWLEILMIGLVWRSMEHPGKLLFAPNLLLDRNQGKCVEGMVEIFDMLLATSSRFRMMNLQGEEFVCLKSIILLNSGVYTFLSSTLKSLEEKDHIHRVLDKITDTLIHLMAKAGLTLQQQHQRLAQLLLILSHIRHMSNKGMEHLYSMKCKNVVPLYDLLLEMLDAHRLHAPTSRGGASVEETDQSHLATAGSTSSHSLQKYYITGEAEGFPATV
Estrogen receptor beta (Homo sapiens), sequence (Q92731 whole entry, looked up): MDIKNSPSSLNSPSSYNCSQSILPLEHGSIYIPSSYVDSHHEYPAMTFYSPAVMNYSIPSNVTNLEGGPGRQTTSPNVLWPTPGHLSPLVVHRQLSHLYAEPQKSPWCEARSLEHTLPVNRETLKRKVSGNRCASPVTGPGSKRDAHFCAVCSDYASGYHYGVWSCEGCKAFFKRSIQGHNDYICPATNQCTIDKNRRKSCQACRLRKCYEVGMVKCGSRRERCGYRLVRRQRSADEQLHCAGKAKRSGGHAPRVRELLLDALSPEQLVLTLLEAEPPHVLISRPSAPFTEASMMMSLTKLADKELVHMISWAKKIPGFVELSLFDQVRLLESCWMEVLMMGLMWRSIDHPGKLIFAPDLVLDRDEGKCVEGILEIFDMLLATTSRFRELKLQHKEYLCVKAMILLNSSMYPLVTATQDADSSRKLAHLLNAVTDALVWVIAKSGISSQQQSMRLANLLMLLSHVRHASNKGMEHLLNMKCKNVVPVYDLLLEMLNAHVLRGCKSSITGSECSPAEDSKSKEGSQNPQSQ
Thyrotropin receptor (Homo sapiens), sequence (P16473 whole entry, looked up): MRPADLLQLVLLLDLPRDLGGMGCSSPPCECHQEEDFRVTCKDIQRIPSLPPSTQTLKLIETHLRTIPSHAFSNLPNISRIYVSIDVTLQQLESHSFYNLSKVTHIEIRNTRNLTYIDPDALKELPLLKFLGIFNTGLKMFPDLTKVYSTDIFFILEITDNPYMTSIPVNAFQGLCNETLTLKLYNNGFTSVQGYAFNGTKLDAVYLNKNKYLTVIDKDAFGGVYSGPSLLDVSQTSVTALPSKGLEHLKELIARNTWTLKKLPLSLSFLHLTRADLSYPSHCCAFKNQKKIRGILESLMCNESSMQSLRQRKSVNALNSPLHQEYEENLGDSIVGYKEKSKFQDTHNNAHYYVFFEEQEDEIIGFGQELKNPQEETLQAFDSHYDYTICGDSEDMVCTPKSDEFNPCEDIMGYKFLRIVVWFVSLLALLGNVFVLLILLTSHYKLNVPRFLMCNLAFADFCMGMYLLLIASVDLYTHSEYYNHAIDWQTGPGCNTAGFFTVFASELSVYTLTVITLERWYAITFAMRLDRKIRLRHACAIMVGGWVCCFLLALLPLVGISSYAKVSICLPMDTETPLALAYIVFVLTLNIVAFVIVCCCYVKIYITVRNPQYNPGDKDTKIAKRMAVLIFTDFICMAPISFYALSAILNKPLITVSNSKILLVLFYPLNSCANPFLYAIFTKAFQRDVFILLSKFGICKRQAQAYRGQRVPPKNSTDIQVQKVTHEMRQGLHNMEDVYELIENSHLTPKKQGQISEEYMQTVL
Progesterone receptor (Homo sapiens), sequence (P06401 whole entry, looked up): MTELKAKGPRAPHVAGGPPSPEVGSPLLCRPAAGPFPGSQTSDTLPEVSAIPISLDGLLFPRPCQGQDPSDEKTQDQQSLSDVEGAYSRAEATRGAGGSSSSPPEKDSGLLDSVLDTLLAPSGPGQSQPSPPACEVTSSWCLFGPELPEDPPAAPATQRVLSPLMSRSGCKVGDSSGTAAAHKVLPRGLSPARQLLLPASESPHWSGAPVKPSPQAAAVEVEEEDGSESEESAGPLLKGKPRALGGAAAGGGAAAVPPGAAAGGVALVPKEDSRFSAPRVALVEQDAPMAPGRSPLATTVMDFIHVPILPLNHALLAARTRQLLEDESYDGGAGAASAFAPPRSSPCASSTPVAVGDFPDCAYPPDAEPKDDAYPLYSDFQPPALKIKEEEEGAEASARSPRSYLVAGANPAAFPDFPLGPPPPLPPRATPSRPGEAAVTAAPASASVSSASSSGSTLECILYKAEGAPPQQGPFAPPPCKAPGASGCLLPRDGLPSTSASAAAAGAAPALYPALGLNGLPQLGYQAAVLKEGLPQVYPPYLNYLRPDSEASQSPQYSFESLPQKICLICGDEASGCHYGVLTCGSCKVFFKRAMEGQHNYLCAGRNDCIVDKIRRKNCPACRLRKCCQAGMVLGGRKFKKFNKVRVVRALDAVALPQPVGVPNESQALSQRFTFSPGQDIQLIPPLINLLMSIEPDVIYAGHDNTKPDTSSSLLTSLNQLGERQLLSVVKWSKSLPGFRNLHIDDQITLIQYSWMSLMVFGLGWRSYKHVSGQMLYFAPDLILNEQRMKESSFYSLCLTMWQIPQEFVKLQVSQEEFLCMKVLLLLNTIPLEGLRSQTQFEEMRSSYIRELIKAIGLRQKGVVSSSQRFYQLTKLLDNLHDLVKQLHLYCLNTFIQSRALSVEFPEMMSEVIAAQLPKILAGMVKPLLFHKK
Thyrotropin-releasing hormone receptor (Homo sapiens), sequence (P34981 whole entry, looked up): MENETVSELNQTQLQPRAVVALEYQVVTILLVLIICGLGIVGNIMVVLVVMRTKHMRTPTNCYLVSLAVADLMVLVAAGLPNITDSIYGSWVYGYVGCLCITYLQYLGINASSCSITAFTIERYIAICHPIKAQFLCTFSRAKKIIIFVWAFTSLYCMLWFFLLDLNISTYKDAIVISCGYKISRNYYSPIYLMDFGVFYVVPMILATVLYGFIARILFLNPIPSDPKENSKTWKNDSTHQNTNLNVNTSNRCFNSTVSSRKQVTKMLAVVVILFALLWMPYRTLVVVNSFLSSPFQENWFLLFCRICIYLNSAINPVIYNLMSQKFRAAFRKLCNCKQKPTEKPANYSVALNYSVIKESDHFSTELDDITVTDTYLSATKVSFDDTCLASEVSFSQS
Androgen receptor (Homo sapiens), sequence (P10275 whole entry, looked up): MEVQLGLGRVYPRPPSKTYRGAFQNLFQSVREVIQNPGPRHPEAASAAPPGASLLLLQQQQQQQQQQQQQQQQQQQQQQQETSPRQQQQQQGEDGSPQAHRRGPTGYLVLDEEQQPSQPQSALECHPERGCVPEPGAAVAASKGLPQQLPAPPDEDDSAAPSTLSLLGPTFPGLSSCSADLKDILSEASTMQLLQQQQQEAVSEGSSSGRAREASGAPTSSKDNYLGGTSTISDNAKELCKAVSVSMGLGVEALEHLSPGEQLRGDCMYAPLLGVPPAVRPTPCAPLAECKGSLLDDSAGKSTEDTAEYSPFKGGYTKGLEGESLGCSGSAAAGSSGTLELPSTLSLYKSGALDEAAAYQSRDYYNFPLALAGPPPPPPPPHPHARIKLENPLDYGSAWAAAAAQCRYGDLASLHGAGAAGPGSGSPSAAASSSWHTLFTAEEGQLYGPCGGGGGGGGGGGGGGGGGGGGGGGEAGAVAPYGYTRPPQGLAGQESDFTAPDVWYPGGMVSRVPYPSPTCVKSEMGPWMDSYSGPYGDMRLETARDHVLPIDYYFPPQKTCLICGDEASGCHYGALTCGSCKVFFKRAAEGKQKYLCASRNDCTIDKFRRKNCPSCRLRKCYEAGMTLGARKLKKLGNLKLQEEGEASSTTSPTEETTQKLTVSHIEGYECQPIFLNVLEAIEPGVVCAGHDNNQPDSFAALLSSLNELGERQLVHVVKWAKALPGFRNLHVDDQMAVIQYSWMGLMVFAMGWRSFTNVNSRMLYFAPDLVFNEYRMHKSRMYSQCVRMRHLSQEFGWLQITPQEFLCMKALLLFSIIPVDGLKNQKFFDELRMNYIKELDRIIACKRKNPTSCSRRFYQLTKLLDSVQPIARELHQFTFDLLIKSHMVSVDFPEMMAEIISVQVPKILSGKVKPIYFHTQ

As to `CCCOCC(=Nc1ccc(Cl)cc1C(F)(F)F)n1ccnc1`, the Potency in experiment [1] was 9.68 µM (active); in experiment [3], 61.1 µM (active). Further, the Potency result in [2], in experiment [5], in experiment [6], in experiment [7] and in experiment [9] was “inactive” each time. Further, the compound was classed as inactive in experiment [4] and in experiment [8].

Regarding `Oc1ccc(C(=C(Cl)Cl)c2ccc(O)cc2)cc1`, the Potency was 9.67 µM (active) in experiment [1]; 3.43 µM (active) in experiment [10]; 68.5 µM (active) in experiment [12]; 68.5 µM (active) in [3]; 1.93 µM (active) in experiment [13]. The Potency result in experiment [11], in experiment [5] and in experiment [6] was “inactive” each time. For the same compound, the result in experiment [4] and in [8] was inactive.

Regarding `Oc1cc(Cl)c(Cl)c(Cl)c1`, the results for the Potency in [1], in experiment [12] and in experiment [15] were 13 µM (active), 25.9 µM (active) and 13 µM (active), respectively. Further, the Potency result in experiment [2], in experiment [14], in [13], in experiment [5], in experiment [16] and in [6] was “inactive” throughout. In addition, the Potency entry in [9] is “inactive”. Besides, the outcome in [4] and in experiment [8] was inactive.

In the case of `CCCCCCCCCCBr`, the Potency entry in experiment [1], in experiment [10], in experiment [11], in experiment [12], in [3] and in experiment [17] was “inactive” in each case. The Potency entry in experiment [18], in [15], in experiment [16], in experiment [7] and in [9] was “inactive” in each case. Further, in [8], the result was inactive.

For the compound `CCCCCCCCCCCCCCCCCCn1cc[n+](C)c1`, the Potency was 0.0542 µM (active) in experiment [1]; 21.6 µM (active) in experiment [11]; 30.5 µM (active) in experiment [12]; 30.5 µM (active) in [3]; 60.8 µM (active) in [17]; 21.7 µM (active) in experiment [6]. Also, the Potency in experiment [7] is 48.7 µM (active). Besides, the Potency result in experiment [14], in [13], in experiment [5], in experiment [18], in [9] and in [19] was “inactive” in each case.

Consider `O=C(Cl)c1ccc(Cl)cc1`, for which the Potency entry in experiment [1], in [11], in [12], in [14], in experiment [3] and in [13] was “inactive” throughout. Besides, the Potency entry in [5], in experiment [17], in [18], in experiment [20], in experiment [6] and in [7] was “inactive” throughout. Further, in experiment [8], the outcome was inactive.

For the compound `COP(N)(=S)OC`, the Potency entry in experiment [1], in [11], in [12], in [14], in experiment [3] and in experiment [13] was “inactive” throughout. In addition, the Potency entry in experiment [5], in experiment [17], in [18], in experiment [15], in [16] and in experiment [20] was “inactive” in each case. The Potency result in experiment [6] and in experiment [7] was “inactive” in each case. Moreover, the compound was called inactive in [4] and in experiment [8].

For `O=C(Nc1ccc2[nH]ccc2c1)c1cc2cc(F)ccc2n1Cc1cccc(F)c1`, the Potency is 24.3 µM (active) in [1] and 12.2 µM (active) in [15]. For the same compound, the Potency result in experiment [2], in experiment [13], in experiment [20], in [6], in experiment [9] and in [19] was “inactive” in each case. For the same compound, the call in experiment [4] was inactive.

On to `C[C@@H]1CC[C@@]2(OC1)O[C@H]1[C@@H](O)[C@H]3[C@@H]4CC[C@H]5C[C@@H](O[C@@H]6O[C@H](CO)[C@H](O[C@@H]7O[C@H](CO)[C@@H](O)[C@H](O[C@@H]8OC[C@@H](O)[C@H](O)[C@H]8O)[C@H]7O[C@@H]7O[C@H](CO)[C@@H](O)[C@H](O[C@@H]8O[C@H](CO)[C@@H](O)[C@H](O)[C@H]8O)[C@H]7O)[C@H](O)[C@H]6O)[C@H](O)C[C@]5(C)[C@H]4CC[C@]3(C)[C@H]1[C@@H]2C`, for which the Potency was 1.15 µM (active) in experiment [1]; 57.8 µM (active) in [11]; 9.16 µM (active) in experiment [12]; 10.3 µM (active) in [3]; 4.59 µM (active) in experiment [5]; 72.8 µM (active) in experiment [17]. In addition, the Potency in [6] is 23.2 µM (active); in experiment [7], 20.7 µM (active); in [9] it was 804 nM (active); in experiment [19], 655 nM (active). The Potency entry in experiment [14] and in experiment [13] was “inactive” each time. The outcome in [4] was inactive.

For the origin of these results see PubChem BioAssay (Tox21).
